Data reported in PubChem BioAssay AID1851 (National Center for Advancing Translational Sciences (NCATS), 2009).
Screen size: about 16,000 compounds; about 5,800 (36%) were called active. About 23% were inconclusive and are not listed. Calls come from the whole dose curve; as a rule, active = well fitted curve in the direction sought with a large enough effect; inconclusive = small, poorly fitted or top-dose-only effect, or effect the other way; inactive = no such curve, though single readings can be large or run the other way. Some of the results follow.

Target: Cytochrome P450 2C19 (Homo sapiens) (UniProt P33261)
Sequence (P33261 whole entry, looked up): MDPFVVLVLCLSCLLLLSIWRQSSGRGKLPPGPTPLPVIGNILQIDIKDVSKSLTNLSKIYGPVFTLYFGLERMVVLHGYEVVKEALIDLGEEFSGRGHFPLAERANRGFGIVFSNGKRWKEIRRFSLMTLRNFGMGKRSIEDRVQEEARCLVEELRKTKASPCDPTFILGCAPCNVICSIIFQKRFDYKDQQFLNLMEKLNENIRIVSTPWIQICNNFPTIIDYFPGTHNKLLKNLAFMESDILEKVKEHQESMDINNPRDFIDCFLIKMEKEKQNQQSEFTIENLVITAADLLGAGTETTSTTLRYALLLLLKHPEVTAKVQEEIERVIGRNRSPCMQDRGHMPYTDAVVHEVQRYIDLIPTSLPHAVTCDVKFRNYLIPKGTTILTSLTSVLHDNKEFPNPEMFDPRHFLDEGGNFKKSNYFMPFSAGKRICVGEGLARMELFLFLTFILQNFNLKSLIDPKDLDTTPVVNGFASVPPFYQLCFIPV
Assay: Cytochrome panel assay with activity outcomes
Conditions: recombinant CYP, pro-luciferin dealkylation, luminescence, p450-cyp2c19; series mostly up to 57.1 µM; activity, negative = inhibition: at the top concentration
% is set by controls: 0 for no effect and ±100 for the full control effect.

Compound	AC50	activity, negative = inhibition
CC(=O)Nc1ccc(-c2cc(C(=O)O)c3cc4ccccc4cc3n2)cc1	–	9.44% [at 11.4 µM] (inactive)
CCN(CC)C(=O)CSc1nc2ccc(NC(=O)CSc3nnc(COc4ccccc4C)n3C)cc2s1	2.82 µM (active)	–
O=[N+]([O-])c1ccc2ncccc2c1CCc1c([N+](=O)[O-])ccc2ncccc12	–	39.5% [at 11.4 µM] (inactive)
COc1ncc2nc(-c3cccs3)c(=O)n(Cc3ccc(F)cc3)c2n1	–	-15.9% (inactive)
COc1ccc(C(=O)N2CCC[C@@]3(CCN(Cc4ccc(C#N)cc4)C3)C2)cc1	–	-8.34% (inactive)
O=C(CN1CCN(Cc2ccccc2)CC1)N1CCCc2c1c(=O)oc1ccc(O)cc21	3.55 µM (active)	–
Cc1ccccc1-c1cncnc1NCc1cccs1	0.794 µM (active)	–
CCOC(=O)N/N=C1/C[C@@H](O)[C@@H](O)[C@@H]2[C@@H]3C(=O)N(CC)C(=O)[C@H]3CC[C@@H]12	–	25.5% [at 11.4 µM] (inactive)
COc1ccccc1CCn1c(=O)c(-c2ccc(Cl)cc2)nc2cncnc21	0.398 µM (active)	–
O=[N+]([O-])c1ccc(-c2cnc(SCc3ccccc3Cl)[nH]2)cc1	2.24 µM (active)	–
CN(C)c1ncc2ncc(=O)n(C)c2n1	–	-19.2% (inactive)
C/C(CCN1CCCCc2nc(C)c(C)cc21)=N\O[C@@H](C)CN1CCCCc2nc(C)c(C)cc21	–	42.7% [at 11.4 µM] (inactive)
Cc1ccc(-n2ccc(=O)c(-c3ccnc(SCc4cccc(Cl)c4)n3)n2)cc1	3.55 µM (active)	–
Cc1oc(-c2ccccc2)cc1C(=O)Nc1ccc(N(C)C)cc1	5.62 µM (active)	–
COc1ccccc1NC(=O)c1cnc2n(c1=O)CCS2	–	-4.96% (inactive)
CCN(CC)C[C@@H](O)c1ccc2ccc3ccccc3c2c1	–	-3.19% [at 11.4 µM] (inactive)
CC(C)(C)C(=O)NC(=S)NCCc1ccccc1	2.51 µM (active)	–
CCOC(=O)C[C@@H](C(=O)OCC)[C@@H]1CCCCC1=O	–	-32.2% [at 11.4 µM] (inactive)
NS(=O)(=O)Cc1noc2ccccc12	–	-11.9% (inactive)
CCC[C@@H]1C[C@@]1(CCC)C(NC(=O)OCc1ccccc1)c1ccc(-c2ccccc2)cc1 (stereo not given in full)	1.26 µM (active)	–
C=C[C@]1(C)C[C@H](OC(=O)CO)[C@]2(C)C3C(=O)CC[C@]3(CC[C@H]2C)[C@H](C)[C@H]1O (stereo not given in full)	–	-15.4% [at 11.4 µM] (inactive)
CCn1c(SC)nnc1C1CCN(S(=O)(=O)c2ccc(OC)cc2)CC1	–	-16.5% (inactive)
Cc1ccccc1C(=O)N1CCN(c2ccc([N+](=O)[O-])c(N3CCOCC3)c2)CC1	15.8 µM (active)	–
O=C(/C=C/c1ccco1)NC(=S)Nc1ccc(N2CCOCC2)c(Cl)c1	11.2 µM (active)	–
N/C(CC/C(N)=N/O)=N\O	–	20.3% [at 11.4 µM] (inactive)
COc1ccccc1/C=C/C(=O)c1c2c(c(C)[nH]c1=O)CCCC2	7.94 µM (active)	–
CC(C)NC(=O)N1CCCC2(CCN(C(=O)c3ccncc3)CC2)C1	–	-9.81% (inactive)
CSc1nc(Sc2cccc(Cl)c2)c2ccccc2n1	6.31 µM (active)	–

Compound	AC50	activity, negative = inhibition
Cc1ccc(NC(=S)/C(=C(\[O-])c2ccc(C)c([N+](=O)[O-])c2)[n+]2ccccc2)cc1C	7.94 µM (active)	–
CCn1c(SCC(=O)OC)nc2sc3c(c2c1=O)CCC3	8.91 µM (active)	–
O=c1c(CCc2ccccc2)nc2cncnc2n1-c1ccccc1	10 µM (active)	–
Cc1cc(NC(=O)Nc2ccc(F)cc2)no1	14.1 µM (active)	–
COc1ccc(C(=O)n2c(SC)nc3cc4c(cc32)OCCO4)cc1	10 µM (active)	–
CCCN1CCN(CCCNC(=O)Cn2nc(-c3ccc(C)cc3)ccc2=O)CC1	–	-22.7% (inactive)
CCC1CC(CSc2ncn[nH]2)OC1=O (stereo not given)	–	-38% (inactive)
COc1cc(C=O)ccc1OCCCOc1ccccc1C(=O)O	–	-6.37% (inactive)
COc1cnc(NS(=O)(=O)c2ccc(N)cc2)nc1	–	-19.3% [at 25.6 µM] (inactive)
COc1cc(OC)cc(C(=O)NC(=S)NCCc2ccccc2)c1	2.51 µM (active)	–
Cc1cc(N)c2cc(NC(=O)Nc3ccc4nc(C)cc(N)c4c3)ccc2n1	–	-6.46% [at 11.4 µM] (inactive)
COc1cc(/C=C(/NC(=O)c2ccccc2)C(=O)Nc2ccccc2)c([N+](=O)[O-])cc1OC	15.8 µM (active)	–
CCC/C=C(\CCC)C(NS(=O)(=O)c1ccc(C(F)(F)F)cc1)c1ccc(C(=O)OC)cc1 (stereo not given)	2.51 µM (active)	–
CC#CCOC(=O)c1c(C)nc2sc3c(c2c1N)CC[C@@H](O)C3	25.1 µM (active)	–
CC(=O)Nc1ccc(Cc2ccc3[nH]c(=O)cc(C)c3c2)cc1	–	3.04% [at 11.4 µM] (inactive)
Fc1ccc2nc(Nc3nc4c(s3)CCCC4)sc2c1	17.8 µM (active)	–
C[C@@H](C(=O)Nc1ccc2ccccc2c1)[C@@H]1C[C@@]1(C)[C@@H](NC(=O)c1cnccn1)c1ccccc1	–	-42.8% (inactive)
C[C@@H](Cc1ccccc1)Nc1ncnc2c1ncn2[C@@H]1O[C@@H](CO)[C@H](O)[C@@H]1O	–	33.5% (inactive)
CNC(=O)C(=O)NCCc1ccc(Cl)cc1	1.12 µM (active)	–
O=C(CSc1ccc(Cl)cc1)Nc1cccc(-c2nc3ncccc3o2)c1	8.91 µM (active)	–
COc1ccccc1NC(=O)C(C/C=C(\C)Cl)C(C)=O (stereo not given)	3.55 µM (active)	–
Nc1nc(SC/C=C\c2ccccc2)c2[nH]cnc2n1	1.58 µM (active)	–
COc1cnc(-c2ccccc2)nc1Oc1cccc(C)c1	7.94 µM (active)	–
C=CCn1c(SCC)nc2sc3c(c2c1=O)CCc1ccccc1-3	8.91 µM (active)	–
Cc1c(S(=O)(=O)O)ccc(N=Nc2c(O)c(C(=O)O)cc3ccccc23)c1Cl	–	14.5% [at 11.4 µM] (inactive)
Cc1cc(SCC(=O)c2ccccc2)nc(SCC(=O)c2ccccc2)n1	2 µM (active)	–
O=C(CCc1ccc(S(=O)(=O)NC2CCCCC2)cc1)N(Cc1ccccc1)Cc1ccccc1	1.41 µM (active)	–
